BCLXL inh: inhibitors of human Bcl-xL, primary screen, biochemical, fluorescence polarization, HTS | Bcl-2-like protein 1 (Homo sapiens), Q07817 | GST-Bcl-xL / FITC-Bim BH3 peptide fluorescence polarization | inhibition, % at 10.9 µM | actives 0.7% (n = 320,000) | AID 2129, 2009;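 active = inhibition above the mean of all tested compounds plus 3 SD, cutoff set per campaign, cut at about 30% in these data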;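 also: 0% = DMSO wells and 100% = unlabeled Bim-BH3 peptide competitor; inhibitors lower millipolarization by displacing the labeled peptide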
E coli Lon inh: inhibitors of E. coli Lon protease, primary screen, biochemical, fluorescence polarization. inhibition, % at 7.94 µM. purified E. coli Lon protease. P0A9M0. actives 0.42% (n = 360,000); in the data active = inhibition above about 13%, passing the limit was not always enough;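 also: 0% = enzyme with probe and DMSO and 100% = no enzyme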
GLD-1 TGE inh: GLD-1/TGE RNA complex disruptors, primary screen, biochemical, fluorescence polarization. actives 0.44% (n = 320,000). purified GLD-1 + fluorescein TGE RNA. AID 2280, 2010. inhibition, % at 5.96 µM. Female germline-specific tumor suppressor gld-1 (Caenorhabditis elegans), Q17339;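 active = percent inhibition above a per-plate cutoff, the plate mean of test compounds plus 3 SD, cut at about 30% in these data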;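 also: 0% = DMSO wells with GLD-1 and probe and 100% = wells lacking GLD-1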
MEX-5 binding: MEX-5 zinc finger RNA-binding disruptors – biochemical, C. elegans, fluorescence polarization, MLPCN library, primary screen | Zinc finger protein mex-5 (Caenorhabditis elegans), Q9XUB2 | MEX-5/FITC-TCR2 RNA binding; stronger effect = lower value | activity score (negative = inhibition of binding), % at 10 µM | actives 0.38% (n = 300,000);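 active = inhibition past about -25% in most replicates, and total fluorescence under double the plate's negative control median, limit read from the data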;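 also: 0% = DMSO and -100% = 5 µM competing unlabeled TCR2 RNA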
Target sequence (Q9XUB2 whole entry, looked up): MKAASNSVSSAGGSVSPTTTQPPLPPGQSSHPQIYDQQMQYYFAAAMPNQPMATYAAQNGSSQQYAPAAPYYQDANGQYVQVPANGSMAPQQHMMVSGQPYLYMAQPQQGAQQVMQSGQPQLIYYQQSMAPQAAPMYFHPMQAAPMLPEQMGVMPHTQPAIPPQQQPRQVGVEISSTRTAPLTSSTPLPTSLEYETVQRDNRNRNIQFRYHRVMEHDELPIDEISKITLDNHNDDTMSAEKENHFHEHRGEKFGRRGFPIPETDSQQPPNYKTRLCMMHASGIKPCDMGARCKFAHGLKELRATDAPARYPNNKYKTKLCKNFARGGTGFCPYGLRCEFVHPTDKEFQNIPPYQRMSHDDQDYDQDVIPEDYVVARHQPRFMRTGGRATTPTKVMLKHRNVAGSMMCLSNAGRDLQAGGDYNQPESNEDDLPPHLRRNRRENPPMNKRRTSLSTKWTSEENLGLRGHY
EBV gp42 block: Epstein-Barr virus gp42 inhibitors, primary screen, biochemical, uHTS, fluorescence polarization | AID 1085, 2008 | inhibition, % (tested at 21.74 µM) | Glycoprotein 42 (Epstein-Barr virus (strain AG876)), Q1HVG2 | actives 0.42% (n = 220,000) | Fluorescence polarization binding assay, mP read-out; in the data active = inhibition above about 50%
MCL1 BIM primary: inhibitors of MCL1 binding to BIM-BH3, primary screen, biochemical, fluorescence polarization; GST-MCL1 / FITC-Bim-BH3 fluorescence polarization; actives 0.68% (n = 320,000); inhibition, % at 10.9 µM; Induced myeloid leukemia cell differentiation protein Mcl-1 (Homo sapiens), Q07820;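 active = inhibition above the mean inhibition of all tested compounds plus 3 SD, set per campaign, cut at about 40% in these data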;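 also: 0% = DMSO wells and 100% = unlabeled Bim-BH3 peptide control; higher means more loss of mP so more displacement of Bim peptide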
Bcl-xL conf: Bcl-xL inhibitors blocking Bim BH3 binding, confirmation, counter-screen for MCL1 inhibitor project, biochemical, fluorescence polarization | shares compounds with MCL1 BIM primary | GST-Bcl-xL / FITC-Bim BH3 peptide FP binding | inhibition, % at 10.9 µM | actives 54% (n = 1,700);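 active = inhibition above a cutoff equal to the mean inhibition of all tested compounds plus 3 SD, cut at about 30% in these data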;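 also: 0% = DMSO wells and 100% = unlabeled Bim BH3 control peptide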
MCL1 inh confirm: inhibitors of MCL1 binding to BIM-BH3, confirmation, biochemical, fluorescence polarization, triplicate | shares compounds with MCL1 BIM primary | AID 2168, 2009 | inhibition, % at 10.9 µM | GST-MCL1 / FITC-Bim-BH3 fluorescence polarization | actives 61% (n = 1,700);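 active = inhibition above the average of all tested compounds plus 3 SD, cut at about 40% in these data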;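 also: 0% = DMSO wells and 100% = unlabeled Bim-BH3 control peptide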
* marks the source's active call; other numbers are inactive results; ? = inconclusive; / = not tested or not shown; + = active, no number. An excerpt weighted towards active compounds, which were near 1.5% of everything screened.

SMILES	BCLXL inh	E coli Lon inh	GLD-1 TGE inh	MEX-5 binding	EBV gp42 block	MCL1 BIM primary	Bcl-xL conf	MCL1 inh confirm
O=C(O)CSc1nc2sc3c(c2c(=O)n1Cc1ccccc1)CCCCC3	6.7	-0.6	2.1	-1.6	/	5.8	/	/
COc1ccc(/C=N/NC(=O)COc2cccc3ccccc23)c(C(=O)O)c1OC	6.2	3.5	-5.0	0.4	-3.4	53.7*	9.6	22.8
O=C(OCCc1ccccc1)c1cc(O)c(O)c(O)c1	18.5	8.9	-4.8	?	/	53.9*	40.7*	75.3*
CC1(C(=O)Nc2ccc3c(c2)OCCO3)CCC(=O)N1CCOc1ccccc1 (stereo unspecified)	/	-8.4	/	/	/	/	/	/
COc1ccc(CCn2c(=N)c(C(=O)NC3CCCC3)cc3c(=O)n4cccc(C)c4nc32)cc1	10.6	-3.8	-4.8	-2.7	/	5.6	/	/
N#C/C(=C(/O)c1ccc(-c2cccc([N+](=O)[O-])c2)o1)c1nc2ccccc2s1	/	-17.5	/	-5.4	85.7*	/	/	/
Clc1ccc2nc(-c3ccco3)c(Cc3ccsc3)n2c1	/	-13.7	/	/	/	/	/	/
N#Cc1c(N2CCCC(O)C2)nc(N)c2c(N)nc3c(c12)CC(=O)N3C12CC3CC(CC(C3)C1)C2 (stereo unspecified)	28.4	35.1*	12.1	/	-21.5	54.4*	18.2	22.3
O=C1Nc2ccccc2SC(c2ccccc2)C1O (stereo unspecified)	21.9	-9.0	3.8	-5.9	66.6*	62.8*	23.7	91.4*
Cc1cc2n(c1)CCn1c(C)ccc1-2	78.5*	/	20.7	0.3	-15.6	98.8*	91.7*	134.8*
O=C(NCC1CCCO1)c1ccc(NC(=O)c2ccc([N+](=O)[O-])cc2)cc1 (stereo unspecified)	-3.5	-15.6	4.7	0.4	/	0.6	/	/
COc1ccc(NC(=O)COC(=O)c2cc(C)oc2C)cc1OC	-3.0	-3.7	-2.0	/	/	-4.6	/	/
Cc1ccc(N2C3=C(C(=O)CC(C)(C)C3)C(c3cn(C)nc3C)C3=C2CC(C)(C)CC3=O)cc1	92.8*	80.0*	87.8*	-6.6	/	103.8*	116.1*	157.7*
CC(C)c1ccc(NC(=O)CCN2C(=O)[C@@H]3Cc4ccccc4CN3C2=O)cc1	5.5	-6.9	-5.9	1.3	/	-2.0	/	/
Cc1ccc2[nH]c3c(c2c1)CN(C(=O)CN(C)CC1OCCO1)CC3	57.8*	9.0	52.7*	-6.6	8.0	60.8*	9.4	10.9
C=C(C)CN(CC)c1nc(N)c2c(N)nc3c(c2c1C#N)CC(=O)N3C12CC3CC(CC(C3)C1)C2	14.4	20.9	21.2	-0.5	-5.4	39.5	/	/
COC(=O)/C(C#N)=C/c1ccc(-c2ccc(S(N)(=O)=O)cc2)o1	1.1	-5.9	0.0	-10.7	-6.6	-5.9	/	/
Cc1ccccc1NC(=O)c1ccc2c(O)c(S(=O)(=O)c3ccccc3)c(=O)[nH]c2c1	10.8	-2.5	1.2	-4.4	/	5.0	/	/
Cc1ccc(S(=O)(=O)c2nc(C)oc2NCc2ccccc2)cc1	9.7	/	10.6	0.9	-12.6	39.9*	9.9	57.2*
O=C1c2cccc(O)c2C(=O)c2c(O)cc(CO)cc21	93.2*	/	81.0*	-8.7	/	100.0*	80.7*	99.8*
